Measurements published in PubChem BioAssay.
The source made the active and inactive calls. Unless noted, how the calls were made is not given here.

Columns and labels:
[1] = test system: Wnt5a (protein binding on small-molecule microarray); assay: Wnt5a binders on small-molecule microarray, primary screen, biophysical, 635/667 nm fluorescence (AID 1142); conditions: 635 nm fluorescence, higher = more signal;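 further: fluorescence read at 667 nm with signal to noise per printed feature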
[2] = cell viability in Huh7 cells, primary screen, cytotoxicity control for HCV replication inhibitor project, CellTiter-Glo luminescence, basal, 48 h (AID 1143); conditions: Huh7 HCV replicon, higher = more signal, called active from +8 up or from −8 down;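 further: Huh7 hepatoma cells carrying a hepatitis C replication reporter with no stimulus; test concentration not given here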
[3] = P. aeruginosa biofilm formation inhibitors, primary screen, PAO1 strain, BacTiter-Glo luminescence, LB-PBS (AID 1144); conditions: 12 h, higher = more signal
[4] = CREB reporter modulators without forskolin, primary screen, cell-based, PC12, CRE-LacZ reporter, unstimulated (AID 1145); conditions: no forskolin, luminescence, 4.5 h, higher = more signal, called active from +8 up or from −8 down
[5] = CREB reporter modulators under forskolin, primary screen, cell-based, PC12, CRE-LacZ reporter, forskolin-stimulated (AID 1146); conditions: luminescence, 4.5 h, higher = more signal, called active from +8 up or from −8 down;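 further: PC12 cells with 6xCRE LacZ reporter stimulated by forskolin 10 µM; beta-galactosidase reporter signal reflecting CREB driven transcription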
[6] = target: Streptavidin (Streptomyces avidinii) (UniProt P22629); assay: streptavidin binders on small-molecule microarray, primary screen, artefact control for SMM compound annotation, biophysical, 635/667 nm fluorescence (AID 1147); conditions: streptavidin binding, higher = more signal;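 further: signal reflects streptavidin binding to arrayed compounds as a control protein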
Chain of Streptavidin (Streptomyces avidinii) (P22629 whole entry, looked up): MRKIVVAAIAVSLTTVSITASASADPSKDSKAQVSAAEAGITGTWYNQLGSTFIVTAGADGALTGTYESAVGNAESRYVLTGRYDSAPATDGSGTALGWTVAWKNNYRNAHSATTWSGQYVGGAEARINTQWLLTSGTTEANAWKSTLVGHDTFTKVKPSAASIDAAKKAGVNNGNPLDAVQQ

[7] = small-molecule binders of probe aInhba, primary screen, biochemical, small-molecule microarray, 635/667 nm fluorescence (AID 1148); conditions: higher = more signal;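 further: score merges 667nm spot fluorescence with signal-to-noise for antibody binding to printed compounds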
[8] = target: Torsin-1A (Homo sapiens) (UniProt O14656); assay: torsin A binders from cell lysate, primary screen, small-molecule microarray, wild-type, 635/667 nm (AID 1149); conditions: COS7 hTOR1A-WT lysate, 635 nm fluorescence, higher = more signal
Chain of Torsin-1A (Homo sapiens) (O14656 whole entry, looked up): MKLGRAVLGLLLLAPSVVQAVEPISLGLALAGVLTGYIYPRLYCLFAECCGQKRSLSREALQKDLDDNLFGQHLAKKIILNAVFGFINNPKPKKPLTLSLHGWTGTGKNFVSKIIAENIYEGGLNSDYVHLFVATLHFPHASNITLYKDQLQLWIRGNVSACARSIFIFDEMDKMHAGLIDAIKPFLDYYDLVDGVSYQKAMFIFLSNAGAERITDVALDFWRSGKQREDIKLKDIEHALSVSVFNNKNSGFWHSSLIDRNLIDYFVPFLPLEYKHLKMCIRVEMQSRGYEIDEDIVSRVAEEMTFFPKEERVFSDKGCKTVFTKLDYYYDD

[9] = target: Torsin-1A (Homo sapiens) (UniProt O14656); assay: small-molecule binders of mutant TOR1A in lysate, primary screen, cell lysate, small-molecule microarray, COS7 lysate, 635/667 nm fluorescence (AID 1150); conditions: COS7 hTOR1A mutant lysate, 635 nm fluorescence, higher = more signal;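 further: score pools 667 nm emission and signal to noise measuring lysate protein binding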
[10] = test system: Sonic hedgehog protein (Shh); assay: small-molecule binders of Shh protein, primary screen, biochemical, small-molecule microarray, 635/667 nm fluorescence (AID 1151); conditions: small-molecule microarray binding, 635 nm fluorescence; higher = more signal;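 further: Shh protein binding to compounds spotted on small-molecule microarray slides; score combines spot fluorescence intensity with signal-to-noise across triplicate slides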

SMILES	composite z-score [1]	z-score [2]	z-score [3]	z-score [4]	z-score [5]	composite z-score [6]	composite z-score [7]	composite z-score [8]	composite z-score [9]	composite z-score [10]
COCCCNC(=O)[C@@H]1c2ccccc2C(=O)N(CC23CC4CC(CC(C4)C2)C3)[C@H]1c1ccc(CO)cc1	1.01	-4.78 (inactive)	-0.689 (inactive)	-0.0259 (inactive)	-1.07 (inactive)	-0.269	0.266	0.306	0.262	1.03
CC(C)NC(=O)[C@@]1(Cc2ccccc2I)c2ccccc2C(=O)N(C2CCCCC2)[C@H]1c1ccc(CO)cc1	0.345	-3.83 (inactive)	-1.09 (inactive)	0.531 (inactive)	0.24 (inactive)	0.999	0.122	0.457	0.559	0.28
[N-]=[N+]=NCc1ccccc1[C@H]1OC(c2ccc(OCCCO)cc2)=N[C@@]1(Cc1ccccc1N=[N+]=[N-])C(=O)NCc1ccccc1	0.928	-3.99 (inactive)	-0.358 (inactive)	1.74 (inactive)	-0.676 (inactive)	0.303	0.671	0.22	0.681	0.033
CCc1cccc(NC(=O)O[C@H]2[C@H](OC(=O)Nc3ccccc3)[C@@H](OC(=O)Nc3ccccc3)[C@@H](OC)O[C@@H]2CO)c1	0.73	-5.6 (inactive)	-0.944 (inactive)	0.344 (inactive)	-1.9 (inactive)	0.39	0.0785	2.73	0.896	1.72
O=C1NC(=O)C2C1C=CC(C(O)C=Cc1ccc([N+](=O)[O-])cc1)N2Nc1ccccn1 (stereo not given)	0.421	0.931 (inactive)	-1.23 (inactive)	0.443 (inactive)	-0.28 (inactive)	-0.208	0.0694	0.151	0.13	0.809
O=C1O[C@H](c2ccccc2)[C@H](c2ccccc2)N2[C@H]1[C@@H](C(=O)NC[C@H](O)c1ccccc1)[C@]1(C(=O)Nc3ccc(C#CC4(O)CCCCCC4)cc31)[C@H]2c1ccc(OCCO)cc1	0.288	-5.26 (inactive)	-0.37 (inactive)	-0.231 (inactive)	-0.581 (inactive)	0.463	0.0082	0.127	0.644	0.756
Cc1ccc(S(=O)(=O)N2[C@@H](c3ccccc3)C(C(=O)O)=CC[C@H]2c2ccccc2)cc1	0.105	-0.498 (inactive)	0.0815 (inactive)	0.0707 (inactive)	-0.303 (inactive)	0.263	0.0631	0.195	-0.0024	-0.497
C=C(COC)C(=O)CC[C@H](OC(=O)c1ccccc1-c1ccccc1C(=O)O)c1cccc(OCCO)c1	2.01	-8.1 (active)	-0.805 (inactive)	0.102 (inactive)	0.683 (inactive)	-1.8	-0.0332	2.33	2.6	2.34
COc1cc(CO)cc(I)c1O[C@H]1C=C(C(=O)NCCO)C[C@@H](N(CC2CCCCC2)C(=O)c2cc3ccccc3oc2=O)[C@@H]1O	0.159	-0.0365 (inactive)	-0.143 (inactive)	1.13 (inactive)	-1.27 (inactive)	0.745	-0.0332	0.0653	0.0077	0.568
COCCOC(=O)N1C(=O)[C@@]2(c3cc(C#CCCO)ccc31)[C@H](c1ccc(O)cc1)N1[C@H](c3ccccc3)[C@H](c3ccccc3)OC(=O)[C@H]1[C@@H]2C(=O)Nc1nc2ccccc2s1	0.607	-2.49 (inactive)	-1.24 (inactive)	-1.7 (inactive)	-0.0062 (inactive)	0.996	-0.0062	-0.0624	0.236	2.03
CC(C)[Si](OCC[C@H]1O[C@]2(C(=O)N(Cc3ccccc3)c3ccccc32)[C@@H](C)[C@@H]1[Si](C)(C)O)(C(C)C)C(C)C	0.0427	-0.555 (inactive)	0.735 (inactive)	0.223 (inactive)	-0.242 (inactive)	-0.0546	-0.171	0.399	-0.131	0.255
CO[C@H]1O[C@H](CO)[C@@H](OC(=O)Nc2ccc3c(c2)OCO3)[C@H](OC(=O)Nc2ccccc2)[C@@H]1OC(=O)Nc1ccccc1	0.743	-3.5 (inactive)	-0.22 (inactive)	0.605 (inactive)	-1.49 (inactive)	0.327	0.0398	0.491	1.09	1.12
CCCC[C@@H]1C[C@H]1[C@@H](NC(=O)c1cccs1)c1ccc(Cl)cc1	-0.29	-3.19 (inactive)	-0.288 (inactive)	0.39 (inactive)	0.958 (inactive)	-1.05	-0.224	-0.989	-1.01	-1.75
CC(=O)NCCCC[C@@H]1NC(=O)[C@H]2C[C@@H](C(=O)NCCCCCCN(C)C)[C@@H](c3cccc(OCCO)c3)N2C1=O	0.906	-0.102 (inactive)	-0.542 (inactive)	0.0084 (inactive)	0.172 (inactive)	0.369	0.222	1.37	1.88	2.22
CCCC=C(CCC)[C@@H](NS(=O)(=O)c1ccc(-c2ccccc2)cc1)c1ccc(C(=O)OC)cc1	-0.228	-3.56 (inactive)	-0.308 (inactive)	-0.182 (inactive)	-0.289 (inactive)	0.111	-0.0791	-0.269	-0.383	-0.948
COCCOC(=O)N1C(=O)[C@@]2(c3cc(C#CC4=CCCCC4)ccc31)[C@H](C(=O)NC[C@H](O)c1ccccc1)[C@H]1C(=O)O[C@H](c3ccccc3)[C@H](c3ccccc3)N1[C@@H]2c1ccccc1OCCO	0.255	-5.75 (inactive)	0.423 (inactive)	0.48 (inactive)	-0.99 (inactive)	0.634	0.243	0.453	0.509	1.53
Cc1ccc(S[C@]2(C(=O)NC(C)C)CC(=O)N(C3Cc4ccccc4C3)[C@@H]2c2ccc(CO)cc2)cc1	-0.157	-4.65 (inactive)	-0.132 (inactive)	-0.231 (inactive)	0.978 (inactive)	-0.37	-0.32	0.876	0.764	1.67
CC(C)(C)OC(=O)CC[C@]1(C(=O)N2CCCCC2)N=C(c2ccc(OCCCO)cc2)O[C@H]1c1ccccc1	0.836	-3.16 (inactive)	0.418 (inactive)	1.55 (inactive)	-1.85 (inactive)	2.08	-0.0112	1.68	1.04	1.19
COCCOC(=O)N1C(=O)[C@@]2(c3cc(C#CC4=CCCCC4)ccc31)[C@H](c1ccc(O)cc1)N1[C@H](c3ccccc3)[C@H](c3ccccc3)OC(=O)[C@H]1[C@@H]2C(=O)N1CCCCCCC1	0.288	-3.42 (inactive)	-0.307 (inactive)	-1.01 (inactive)	-1.09 (inactive)	1.29	0.0818	0.588	0.594	1.76
C[C@]1(C(=O)NCCN2CCOCC2)c2ccccc2C(=O)N(Cc2ccccc2)[C@H]1c1ccc(CO)cc1	-0.21	-1.82 (inactive)	-2.31 (inactive)	-0.412 (inactive)	-0.0192 (inactive)	-0.833	-0.0405	0.403	0.915	-0.928
C=C(CCCC)/C(=C/C[C@@H](OC(=O)c1ccncc1)c1ccc(CO)o1)c1cnc2ccccc2c1	0.209	-1.47 (inactive)	-1.26 (inactive)	2.38 (inactive)	0.176 (inactive)	1.39	0.461	1.42	1.07	2.18
CN1C(=O)C2C=CC(C(O)c3ccc(N(C)C)cc3)N(Nc3ccc([N+](=O)[O-])cc3[N+](=O)[O-])C2C1=O (stereo not given)	0.0988	0.891 (inactive)	-0.202 (inactive)	1.03 (inactive)	0.0229 (inactive)	1.51	0.529	0.977	1.56	0.262
O=C1OCC=C[C@H]2OC34C=CCN(Cc5ccccc5)C(=O)[C@H]3N(CCO)C(=O)[C@@H]4[C@@H]12 (stereo not given in full)	-0.744	0.154 (inactive)	-0.992 (inactive)	-1.31 (inactive)	-0.773 (inactive)	-1.09	-0.307	-2.02	-0.768	-0.722
C=CCC(OC(C)=O)[C@@H]1[C@@H](N(Cc2ccc(-c3cccc(C(F)(F)F)c3)o2)C(=O)Cc2ccc(F)cc2)c2cc(OCCCO)ccc2N1C(=O)c1ccc(-c2ccccc2)cc1 (stereo not given in full)	-0.206	-0.072 (inactive)	-0.581 (inactive)	0.6 (inactive)	0.875 (inactive)	0.0628	-0.157	-0.53	-0.253	0.475
N#Cc1ccc(NN2C(C(O)CCc3ccccc3)C=CC3C(=O)N(c4ccccc4)C(=O)C32)cc1 (stereo not given)	0.135	-0.843 (inactive)	-1.07 (inactive)	-0.905 (inactive)	-0.259 (inactive)	0.79	0.194	-0.0047	0.985	-0.0548
CCCC=C(CCC)[C@@H](NC(=O)c1ccccc1)c1ccccc1	-0.149	-1.26 (inactive)	0.202 (inactive)	-0.561 (inactive)	1.28 (inactive)	0.405	0.0968	-0.106	-0.0692	-0.289
CC1=C([C@H](O)CCc2ccccc2)[C@H](CO)[C@@H]2C(=O)N(Cc3ccccc3)C(=O)[C@@H]2C1	0.079	-0.932 (inactive)	-1.43 (inactive)	0.851 (inactive)	-0.425 (inactive)	0.925	-0.0451	-0.0669	0.279	0.256
CCOC(=O)C1=CCC(c2cccc3ccccc23)N(S(=O)(=O)c2ccc(C)cc2)C1 (stereo not given)	0.204	-3.85 (inactive)	0.00942 (inactive)	-0.826 (inactive)	-0.0663 (inactive)	1.12	0.201	0.334	0.216	-0.717
